Tests used:
Experiment in all cases: log2 ratio of Biotin-Ahx-Ub-VS probe labelling (fragment/DMSO); higher = less target engagement (more negative = stronger competition), active = hit call of the paper (q ≤ 0.05, log2 ratio ≤ -1)
Conditions in all cases: compound concentration: 200 uM; treatment time: 3 h
[1] = target: T1, ALG13 (UniProt Q9NP73)
T1 sequence (whole entry): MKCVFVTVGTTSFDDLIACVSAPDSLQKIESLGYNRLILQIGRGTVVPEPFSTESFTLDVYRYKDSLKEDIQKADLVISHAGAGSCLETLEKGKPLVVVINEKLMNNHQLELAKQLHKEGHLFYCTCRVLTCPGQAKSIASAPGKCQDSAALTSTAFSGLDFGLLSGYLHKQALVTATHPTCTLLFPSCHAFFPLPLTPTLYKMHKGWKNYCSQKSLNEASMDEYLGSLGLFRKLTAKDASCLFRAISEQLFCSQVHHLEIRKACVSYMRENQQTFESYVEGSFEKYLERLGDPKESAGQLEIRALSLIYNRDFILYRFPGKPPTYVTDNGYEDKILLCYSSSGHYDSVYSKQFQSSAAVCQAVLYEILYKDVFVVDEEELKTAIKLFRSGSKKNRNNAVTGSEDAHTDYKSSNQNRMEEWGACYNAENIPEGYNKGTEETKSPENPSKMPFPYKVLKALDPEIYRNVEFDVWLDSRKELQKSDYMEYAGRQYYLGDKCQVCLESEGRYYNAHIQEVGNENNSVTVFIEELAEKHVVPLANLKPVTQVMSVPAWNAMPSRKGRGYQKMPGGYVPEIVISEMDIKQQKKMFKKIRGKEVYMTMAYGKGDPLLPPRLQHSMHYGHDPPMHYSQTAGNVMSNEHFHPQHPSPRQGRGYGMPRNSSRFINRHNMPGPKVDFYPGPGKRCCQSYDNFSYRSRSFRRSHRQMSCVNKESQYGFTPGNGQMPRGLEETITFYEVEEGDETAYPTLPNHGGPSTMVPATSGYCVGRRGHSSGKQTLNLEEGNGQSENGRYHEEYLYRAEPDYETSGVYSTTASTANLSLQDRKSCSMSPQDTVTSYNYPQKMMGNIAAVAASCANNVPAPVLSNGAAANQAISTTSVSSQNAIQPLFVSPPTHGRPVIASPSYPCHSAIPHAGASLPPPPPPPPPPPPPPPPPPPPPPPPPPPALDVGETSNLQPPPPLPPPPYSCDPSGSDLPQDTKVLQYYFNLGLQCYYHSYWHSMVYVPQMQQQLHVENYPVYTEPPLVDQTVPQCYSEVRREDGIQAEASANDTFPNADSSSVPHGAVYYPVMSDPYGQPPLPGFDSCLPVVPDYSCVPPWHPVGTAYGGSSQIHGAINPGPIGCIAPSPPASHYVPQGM
Outline: (§1)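 Using Biotin-Ahx-Ub-VS at 0.5 µM final for 1 h, DUBs were labelled in HEK293T lysate (495 µg per sample) that had first been treated in triplicate with fragment at 200 µM or vehicle for 3 h. NeutrAvidin enrichment, LysC and trypsin digestion and diaPASEF LC-MS/MS followed. Spectronaut label-free quantities were global-median-normalised. Values are average log2 fragment/vehicle ratios by unpaired t-test, using proteins with ≥2 unique peptides.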

[2] = target: ATXN3 (UniProt P54252)
ATXN3, sequence (P54252 whole entry): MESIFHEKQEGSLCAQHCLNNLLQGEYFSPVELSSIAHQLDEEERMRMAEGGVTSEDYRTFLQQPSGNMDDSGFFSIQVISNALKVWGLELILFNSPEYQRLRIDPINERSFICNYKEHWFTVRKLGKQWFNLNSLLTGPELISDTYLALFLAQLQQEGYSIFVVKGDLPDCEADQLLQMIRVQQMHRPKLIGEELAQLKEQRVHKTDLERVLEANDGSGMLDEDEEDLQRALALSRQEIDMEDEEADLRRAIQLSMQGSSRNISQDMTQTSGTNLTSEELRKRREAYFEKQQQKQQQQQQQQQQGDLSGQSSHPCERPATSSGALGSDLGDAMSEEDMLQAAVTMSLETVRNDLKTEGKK
Outline: as §1

[3] = target: T2, BAP1 (UniProt Q92560)
T2 sequence (whole entry): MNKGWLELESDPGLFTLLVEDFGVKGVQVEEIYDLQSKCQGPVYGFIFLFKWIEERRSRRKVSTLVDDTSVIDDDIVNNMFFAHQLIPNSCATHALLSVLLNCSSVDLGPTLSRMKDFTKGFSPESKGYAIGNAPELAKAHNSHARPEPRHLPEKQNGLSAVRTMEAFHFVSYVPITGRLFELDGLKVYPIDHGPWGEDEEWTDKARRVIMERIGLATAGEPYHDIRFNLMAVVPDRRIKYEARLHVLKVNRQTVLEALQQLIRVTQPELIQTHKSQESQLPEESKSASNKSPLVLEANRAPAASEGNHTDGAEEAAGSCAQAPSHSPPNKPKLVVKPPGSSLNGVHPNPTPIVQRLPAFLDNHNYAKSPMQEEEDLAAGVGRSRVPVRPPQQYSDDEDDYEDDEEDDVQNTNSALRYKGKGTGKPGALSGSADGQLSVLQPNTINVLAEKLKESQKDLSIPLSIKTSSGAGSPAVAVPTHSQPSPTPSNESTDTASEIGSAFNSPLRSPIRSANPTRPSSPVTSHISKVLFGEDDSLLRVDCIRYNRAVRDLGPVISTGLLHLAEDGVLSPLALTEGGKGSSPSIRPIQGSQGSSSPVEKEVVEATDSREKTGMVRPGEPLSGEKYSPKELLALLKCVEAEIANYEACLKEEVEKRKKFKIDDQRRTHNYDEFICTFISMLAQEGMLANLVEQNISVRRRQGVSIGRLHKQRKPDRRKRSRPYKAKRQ
Outline: as §1

[4] = target: EIF3F (UniProt O00303)
EIF3F, sequence (O00303 whole entry): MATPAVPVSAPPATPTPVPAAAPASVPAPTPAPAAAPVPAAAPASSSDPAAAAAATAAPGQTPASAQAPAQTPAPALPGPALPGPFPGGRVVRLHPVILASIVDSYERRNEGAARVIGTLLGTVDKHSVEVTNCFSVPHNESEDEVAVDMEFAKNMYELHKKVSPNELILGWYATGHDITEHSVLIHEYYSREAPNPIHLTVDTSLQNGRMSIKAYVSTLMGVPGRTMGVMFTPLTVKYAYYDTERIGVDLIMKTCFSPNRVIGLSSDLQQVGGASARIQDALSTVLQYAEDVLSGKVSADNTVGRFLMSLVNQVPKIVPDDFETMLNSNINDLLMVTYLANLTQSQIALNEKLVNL
Outline: as §1

[5] = target: EIF3H (UniProt O15372)
EIF3H, sequence (O15372 whole entry): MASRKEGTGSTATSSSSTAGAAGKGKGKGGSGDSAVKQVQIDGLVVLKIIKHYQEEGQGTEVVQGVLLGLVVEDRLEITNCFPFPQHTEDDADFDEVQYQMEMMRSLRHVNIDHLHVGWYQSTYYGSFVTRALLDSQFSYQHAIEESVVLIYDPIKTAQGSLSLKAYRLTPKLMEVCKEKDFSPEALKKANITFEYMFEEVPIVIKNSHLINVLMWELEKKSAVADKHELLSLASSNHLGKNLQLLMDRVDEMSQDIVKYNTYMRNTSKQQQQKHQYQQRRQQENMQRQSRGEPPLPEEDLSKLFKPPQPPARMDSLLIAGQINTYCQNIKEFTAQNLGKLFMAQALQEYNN
Outline: as §1

[6] = target: T3, FAM105A (UniProt Q9NUU6)
T3 sequence (whole entry): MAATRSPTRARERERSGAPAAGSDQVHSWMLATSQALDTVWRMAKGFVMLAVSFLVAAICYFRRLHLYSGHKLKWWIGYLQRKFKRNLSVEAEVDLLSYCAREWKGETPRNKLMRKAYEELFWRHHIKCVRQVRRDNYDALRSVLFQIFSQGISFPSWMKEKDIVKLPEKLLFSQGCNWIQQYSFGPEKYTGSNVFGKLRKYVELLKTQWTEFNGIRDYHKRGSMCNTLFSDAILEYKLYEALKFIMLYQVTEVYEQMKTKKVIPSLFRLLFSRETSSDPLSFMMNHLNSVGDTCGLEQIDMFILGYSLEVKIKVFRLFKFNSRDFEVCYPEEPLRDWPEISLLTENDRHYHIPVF
Outline: as §1

[7] = target: OTUB1 (UniProt Q96FW1)
OTUB1, sequence (Q96FW1 whole entry): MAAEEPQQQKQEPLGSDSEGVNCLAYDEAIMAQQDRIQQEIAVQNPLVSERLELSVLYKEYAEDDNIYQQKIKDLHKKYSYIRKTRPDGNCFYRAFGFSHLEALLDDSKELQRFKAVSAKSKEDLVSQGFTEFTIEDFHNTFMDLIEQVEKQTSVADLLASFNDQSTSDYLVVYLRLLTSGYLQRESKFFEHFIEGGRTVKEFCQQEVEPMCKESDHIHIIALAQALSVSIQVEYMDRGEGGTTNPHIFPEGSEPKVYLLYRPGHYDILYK
Outline: as §1

[8] = target: T4, OTUD4 (UniProt Q01804)
T4 sequence (whole entry): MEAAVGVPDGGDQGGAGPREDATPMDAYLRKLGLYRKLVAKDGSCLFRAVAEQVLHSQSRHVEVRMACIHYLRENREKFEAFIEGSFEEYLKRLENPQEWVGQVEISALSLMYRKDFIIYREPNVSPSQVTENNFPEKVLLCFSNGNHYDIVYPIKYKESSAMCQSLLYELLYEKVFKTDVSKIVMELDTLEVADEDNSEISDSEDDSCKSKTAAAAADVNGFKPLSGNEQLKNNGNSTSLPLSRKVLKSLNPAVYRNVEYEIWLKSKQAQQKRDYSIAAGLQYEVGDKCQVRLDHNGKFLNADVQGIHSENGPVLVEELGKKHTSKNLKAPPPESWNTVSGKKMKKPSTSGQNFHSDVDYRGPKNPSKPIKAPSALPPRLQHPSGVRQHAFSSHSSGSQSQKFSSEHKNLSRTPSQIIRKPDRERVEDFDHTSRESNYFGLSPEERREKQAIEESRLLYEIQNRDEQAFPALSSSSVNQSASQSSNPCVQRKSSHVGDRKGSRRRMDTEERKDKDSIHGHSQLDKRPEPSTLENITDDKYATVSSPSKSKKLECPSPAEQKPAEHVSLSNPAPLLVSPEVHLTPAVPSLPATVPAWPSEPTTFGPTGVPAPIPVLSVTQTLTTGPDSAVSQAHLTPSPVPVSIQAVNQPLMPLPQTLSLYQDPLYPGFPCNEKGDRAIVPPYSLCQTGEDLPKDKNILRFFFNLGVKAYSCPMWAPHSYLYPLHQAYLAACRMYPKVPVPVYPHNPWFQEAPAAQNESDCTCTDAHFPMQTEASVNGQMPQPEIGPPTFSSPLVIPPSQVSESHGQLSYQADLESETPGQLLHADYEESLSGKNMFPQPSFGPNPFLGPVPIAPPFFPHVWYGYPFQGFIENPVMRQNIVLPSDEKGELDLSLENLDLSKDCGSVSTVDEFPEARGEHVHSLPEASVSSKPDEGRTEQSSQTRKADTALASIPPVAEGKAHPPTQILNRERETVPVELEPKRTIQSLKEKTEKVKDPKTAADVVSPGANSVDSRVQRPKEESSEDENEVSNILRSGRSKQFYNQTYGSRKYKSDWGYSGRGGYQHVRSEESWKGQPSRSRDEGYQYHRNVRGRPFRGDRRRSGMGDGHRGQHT
Outline: as §1

[9] = target: T5, OTUD5 (UniProt Q96G74)
T5 sequence (whole entry): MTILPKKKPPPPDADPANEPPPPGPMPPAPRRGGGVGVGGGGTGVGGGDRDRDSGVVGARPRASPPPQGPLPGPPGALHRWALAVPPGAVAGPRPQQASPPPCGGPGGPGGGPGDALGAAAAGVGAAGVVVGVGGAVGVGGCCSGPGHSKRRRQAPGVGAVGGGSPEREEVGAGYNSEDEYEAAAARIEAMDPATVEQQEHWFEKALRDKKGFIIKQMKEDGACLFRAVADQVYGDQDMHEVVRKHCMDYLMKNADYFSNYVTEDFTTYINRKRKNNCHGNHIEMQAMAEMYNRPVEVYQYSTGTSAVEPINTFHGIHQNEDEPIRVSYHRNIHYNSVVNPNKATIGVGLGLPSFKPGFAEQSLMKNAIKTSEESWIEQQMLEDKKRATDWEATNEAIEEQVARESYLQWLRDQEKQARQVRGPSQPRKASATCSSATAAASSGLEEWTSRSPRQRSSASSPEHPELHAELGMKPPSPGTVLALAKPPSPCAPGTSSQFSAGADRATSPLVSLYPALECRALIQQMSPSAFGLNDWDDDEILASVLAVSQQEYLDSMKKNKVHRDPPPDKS
Outline: as §1

Measured: log2 ratio of Biotin-Ahx-Ub-VS probe labelling

O=C(CCl)N1CCc2nc[nH]c2C1c1ccc(Cl)cc1 (centres undefined)
inactive: [1] -0.0235 | [2] -0.508 | [4] -0.277 | [5] 0.263 | [6] 0.102 | [7] 0.00111 | [8] -0.508
active: [3] -1.65 | [9] -1.26

From the supplement of paper PMC11732987, “Enantioselective OTUD7B fragment discovery through chemoproteomics screening and high-throughput optimisation” (Communications Chemistry, 2025)
